Measured values reported in PubChem BioAssay (EPA / NIEHS).
The source made the active and inactive calls. Rule for the calls: active = hit-call score of the fitted dose curve at least 0.9, where 1 is the maximum; inactive = score below 0.9.

Key:
[1] = read-out: Matrix Metallopeptidase 1 (MMP1), MMP1 (gene 4312); experiment: BSK_hDFCGF_MMP1: BioMAP Diversity Plus: hDFCGF Assay for Matrix Metallopeptidase 1 (MMP1) Biomarker Activity (AID 2283064); conditions: primary human foreskin fibroblasts; actives raise or lower the signal
How it was run: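 Primary human foreskin fibroblasts exposed to chemicals for 24 h; MMP1 measured by ELISA. Cytotoxicity tracked by SRB staining in parallel cultures; bidirectional fit relative to DMSO.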

[2] = read-out: Intercellular Adhesion Molecule 1 (ICAM1), ICAM1 (gene 3383); experiment: BSK_KF3CT_ICAM1: BioMAP Diversity Plus: KF3CT Assay for Intercellular Adhesion Molecule 1 (ICAM1) Biomarker Activity (AID 2283067); conditions: primary human keratinocytes with fibroblasts; actives raise or lower the signal
How it was run: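 Cell-surface ICAM-1 was measured by ELISA 24 h after dosing primary human skin keratinocytes co-cultured with fibroblasts. Parallel SRB staining tracked overt cytotoxicity. Gain or loss of signal was fitted relative to DMSO.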

[3] = read-out: Interferon-gamma inducible Protein 10 (IP10), CXCL10 (gene 3627); experiment: BSK_KF3CT_IP10: BioMAP Diversity Plus: KF3CT Assay for Interferon-gamma inducible Protein 10 (IP10) Biomarker Activity (AID 2283068); conditions: primary human keratinocytes with fibroblasts; actives raise or lower the signal
How it was run: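 In a primary skin co-culture of keratinocytes and fibroblasts, IP-10 is quantified by ELISA at 24 h after dosing. SRB staining of parallel wells monitors overt toxicity. Curves are fitted both directions against DMSO.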

[4] = BSK_KF3CT_SRB: Viability Assessment in the BioMAP Diversity Plus: KF3CT Assay (AID 2283069); conditions: primary human keratinocytes with fibroblasts;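 note: total protein by sulforhodamine B staining as a cytotoxicity measure; read 24 h after compound addition; fitted for both signal gain and loss against DMSO baseline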
How it was run: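 Human keratinocyte and foreskin fibroblast co-culture exposed to chemical for 24 h. Total protein measured in parallel cultures by 0.1% sulforhodamine B staining after 10% TCA fixation, read at 560 nm; bidirectional fit relative to DMSO.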

[5] = read-out: Interleukin-1 alpha (IL1a), IL1A (gene 3552); experiment: BSK_KF3CT_IL1a: BioMAP Diversity Plus: KF3CT Assay for Interleukin-1 alpha (IL1a) Biomarker Activity (AID 2283070); conditions: primary human keratinocytes with fibroblasts; actives raise or lower the signal
How it was run: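 Primary human keratinocyte plus foreskin fibroblast co-culture, dosed and measured at 24 h in 96-well plates. IL-1a level quantified by ELISA; bidirectional fit relative to DMSO.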

[6] = read-out: TIMP metallopeptidase inhibitor 2 (TIMP2), TIMP2 (gene 7077); experiment: BSK_KF3CT_TIMP2: BioMAP Diversity Plus: KF3CT Assay for TIMP metallopeptidase inhibitor 2 (TIMP2) Biomarker Activity (AID 2283071); conditions: primary human keratinocytes with fibroblasts; actives raise or lower the signal
How it was run: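 Human primary keratinocyte/foreskin fibroblast co-culture dosed with chemical and sampled at 24 h. TIMP-2 levels quantified by ELISA; bidirectional fitting against DMSO negative control as baseline.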

[7] = read-out: C-C motif chemokine 2 (Homo sapiens) (UniProt P13500); experiment: BSK_KF3CT_MCP1: BioMAP Diversity Plus: KF3CT Assay for Monocyte Chemoattractant Protein 1 (MCP1/CCL2) Biomarker Activity (AID 2283073); conditions: primary human keratinocytes with fibroblasts; actives raise or lower the signal
How it was run: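 ELISA read-out of MCP-1, 24 h post-dose, in primary human skin keratinocytes co-cultured with fibroblasts. Parallel SRB staining monitors cytotoxicity; changes fitted both directions relative to DMSO.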

[8] = read-out: urokinase plasminogen activator (uPA), PLAU (gene 5328); experiment: BSK_KF3CT_uPA: BioMAP Diversity Plus: KF3CT Assay for urokinase plasminogen activator (uPA) Biomarker Activity (AID 2283075); conditions: primary human keratinocytes with fibroblasts; actives raise or lower the signal
How it was run: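 Primary human keratinocyte/foreskin fibroblast co-culture exposed to chemical; uPA measured by ELISA at 24 h. Bidirectional fit versus DMSO, with parallel SRB total-protein staining for cytotoxicity.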

CD40, CD40 (gene 958) = experiment: BSK_LPS_CD40: BioMAP Diversity Plus: LPS Assay for CD40 Biomarker Activity (AID 2283076); conditions: primary human HUVEC with PBMC; actives raise or lower the signal
How it was run: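 In the LPS system of human endothelial cells with peripheral blood mononuclear cells, CD40 levels were read by ELISA 24 h post-treatment. Signal changes in either direction were fitted against the DMSO baseline, with parallel SRB protein staining.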

[9] = read-out: E-selectin (Homo sapiens) (UniProt P16581); experiment: BSK_LPS_Eselectin: BioMAP Diversity Plus: LPS Assay for Eselectin Biomarker Activity (AID 2283077); conditions: primary human HUVEC with PBMC; actives raise or lower the signal
How it was run: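 E-selectin ELISA on LPS-stimulated endothelial cell/PBMC co-cultures, read 24 h post-treatment; gains and losses fitted against DMSO. Parallel SRB staining (0.1% SRB after 10% TCA fixation, 560 nm) flags overt cytotoxicity.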

[10] = read-out: Interleukin-8 (IL8), CXCL8 (gene 3576); experiment: BSK_LPS_IL8: BioMAP Diversity Plus: LPS Assay for Interleukin-8 (IL8) Biomarker Activity (AID 2283078); conditions: primary human HUVEC with PBMC; actives raise or lower the signal
How it was run: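 ELISA read-out of IL-8 after 24 h chemical treatment of LPS-activated endothelial/PBMC human primary co-cultures. Changes either up or down relative to DMSO; overt cytotoxicity checked by sulforhodamine B staining in parallel wells.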

[11] = BSK_LPS_SRB: Viability Assessment in the BioMAP Diversity Plus: LPS Assay (AID 2283079); conditions: primary human HUVEC with PBMC;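 note: total protein by sulforhodamine B absorbance as a cytotoxicity measure; measured one day after compound addition; fitted in both directions against DMSO so loss or gain of signal counts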
How it was run: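 SRB viability endpoint: cells fixed with 10% TCA, stained with 0.1% SRB, read at 560 nm, 24 h post-dose. HUVEC/PBMC co-culture; signal change in either direction scored relative to DMSO.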

[12] = read-out: Interleukin-1 alpha (IL1a), IL1A (gene 3552); experiment: BSK_LPS_IL1a: BioMAP Diversity Plus: LPS Assay for Interleukin-1 alpha (IL1a) Biomarker Activity (AID 2283080); conditions: primary human HUVEC with PBMC; actives raise or lower the signal
How it was run: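 Readout is IL-1a level by ELISA, 24 h post-dose, fitted as gain or loss relative to DMSO. System: LPS-activated human primary co-culture of vascular endothelium and peripheral blood mononuclear cells, with parallel SRB total-protein cytotoxicity.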

[13] = read-out: Monocyte Chemoattractant Protein-1 (MCP1), CCL2 (gene 6347); experiment: BSK_LPS_MCP1: BioMAP Diversity Plus: LPS Assay for Monocyte Chemoattractant Protein-1 (MCP1) Biomarker Activity (AID 2283081); conditions: primary human HUVEC with PBMC; actives raise or lower the signal;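 for AC50: secreted MCP-1 protein quantified by ELISA in culture supernatant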
How it was run: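 Secreted MCP-1 read by ELISA at 24 h post-dosing in an LPS-activated co-culture of endothelial cells with peripheral blood mononuclear cells. Fits run in both directions, DMSO as baseline; parallel SRB staining tracks overt cytotoxicity.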

[14] = BSK_LPS_PGE2: BioMAP Diversity Plus: LPS Assay for Prostaglandin E2 (PGE2) Biomarker Activity (AID 2283082); conditions: primary human HUVEC with PBMC; actives raise or lower the signal
How it was run: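 HUVEC plus PBMC co-culture stimulated with LPS; secreted PGE2 quantified by ELISA 24 h after chemical dosing. Activity fitted bidirectionally against DMSO as negative control and baseline; parallel SRB total-protein staining served as cytotoxicity check.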

[15] = read-out: Macrophage colony-stimulating factor (MCSF), CSF1 (gene 1435); experiment: BSK_LPS_MCSF: BioMAP Diversity Plus: LPS Assay for Macrophage colony-stimulating factor (MCSF) Biomarker Activity (AID 2283083); conditions: primary human HUVEC with PBMC; actives raise or lower the signal
How it was run: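 Bidirectional fitting against DMSO was applied to M-CSF levels read by ELISA at 24 h post-dose. The system pairs human umbilical vein endothelium with peripheral blood mononuclear cells; parallel SRB staining tracked cytotoxicity.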

[16] = read-out: Plasminogen activator inhibitor-1 (PAI1), SERPINE1 (gene 5054); experiment: BSK_hDFCGF_PAI1: BioMAP Diversity Plus: hDFCGF Assay for Plasminogen activator inhibitor-1 (PAI1) Biomarker Activity (AID 2283066); conditions: primary human foreskin fibroblasts; actives raise or lower the signal
How it was run: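 Human foreskin fibroblasts in the hDFCGF system were dosed with compound for 24 h; PAI-1 was quantified by ELISA. Bidirectional curve fitting used DMSO as negative control and baseline.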

[17] = read-out: Matrix Metallopeptidase 9 (MMP9), MMP9 (gene 4318); experiment: BSK_KF3CT_MMP9: BioMAP Diversity Plus: KF3CT Assay for Matrix Metallopeptidase 9 (MMP9) Biomarker Activity (AID 2283074); conditions: primary human keratinocytes with fibroblasts; actives raise or lower the signal;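 for AC50: MMP9 protein level quantified by ELISA in the co-culture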
How it was run: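 Human keratinocyte and foreskin fibroblast co-culture exposed to chemicals for 24 h; MMP9 biomarker measured by ELISA, bidirectional fitting relative to DMSO; cytotoxicity tracked by SRB total protein staining in parallel cultures.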

[18] = read-out: Transforming growth factor beta 1 (TGFb1), TGFB1 (gene 7040); experiment: BSK_KF3CT_TGFb1: BioMAP Diversity Plus: KF3CT Assay for Transforming growth factor beta 1 (TGFb1) Biomarker Activity (AID 2283072); conditions: primary human keratinocytes with fibroblasts; actives raise or lower the signal
How it was run: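 Human keratinocyte plus foreskin fibroblast primary co-culture, dosed with chemical for 24 h. TGF-b1 quantified by ELISA. Activity fitted bidirectionally against DMSO negative control as baseline.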

Measured: AC50

E-selectin (Homo sapiens), sequence (P16581 whole entry, looked up): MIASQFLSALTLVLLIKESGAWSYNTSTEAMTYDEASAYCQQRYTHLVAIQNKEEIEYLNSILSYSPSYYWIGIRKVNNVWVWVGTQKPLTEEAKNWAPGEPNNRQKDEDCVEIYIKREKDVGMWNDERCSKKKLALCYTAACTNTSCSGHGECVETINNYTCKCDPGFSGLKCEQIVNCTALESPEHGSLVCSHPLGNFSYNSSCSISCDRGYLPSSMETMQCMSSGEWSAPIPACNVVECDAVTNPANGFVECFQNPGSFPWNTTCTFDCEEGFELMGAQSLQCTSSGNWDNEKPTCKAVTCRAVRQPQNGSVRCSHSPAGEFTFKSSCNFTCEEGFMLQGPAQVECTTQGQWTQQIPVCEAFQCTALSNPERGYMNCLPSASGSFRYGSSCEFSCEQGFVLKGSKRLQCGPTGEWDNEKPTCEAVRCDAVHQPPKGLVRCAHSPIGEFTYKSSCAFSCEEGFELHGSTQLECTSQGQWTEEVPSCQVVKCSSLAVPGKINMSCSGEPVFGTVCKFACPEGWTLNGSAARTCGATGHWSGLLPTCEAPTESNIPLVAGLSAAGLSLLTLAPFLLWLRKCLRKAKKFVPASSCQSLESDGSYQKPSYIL

O=S(=O)(c1ccc(Cl)cc1)c1cc(Cl)c(Cl)cc1Cl
active: [6] 12.7 µM
not listed: [16] | [17] | [18]
inactive: all other assays above

Clc1cccc(Cl)c1
not listed: [18]
inactive: all other assays above

Cc1ccc(OP(=O)(Oc2ccc(C)cc2C)Oc2ccc(C)cc2C)c(C)c1
active: [1] 10.3 µM | [16] 0.445 µM | [17] 8.84 µM | [8] 20 µM | CD40, CD40 (gene 958) 6.48 µM | [12] 5.81 µM | [13] 20 µM | [15] 10.7 µM
not listed: [18]
inactive: all other assays above

CC(C)(C)c1cc([N+](=O)[O-])cc(C(C)(C)C)c1O
active: [3] 0.0652 µM | [6] 20 µM | [7] 30.7 µM | CD40, CD40 (gene 958) 0.492 µM | [9] 0.345 µM | [11] 0.683 µM | [15] 0.452 µM
not listed: [17]
inactive: all other assays above

Oc1ccc(Cc2ccc(O)cc2)cc1
not listed: [18]
inactive: all other assays above
